According to PubChem BioAssay:
Calls of active or inactive are those of the source. Unless noted, the rule behind the calls is not given here.

Legend:
[1] = resazurin metabolic signal in HepG2 cells – cell-based, resazurin fluorescence, 24 h, PK04 Diversity Set, profiling panel (AID 1172); conditions: HepG2 viability, higher = more signal; note: test concentration not given here
[2] = budding yeast growth changes without added modifier – OD600, strain BY4716, 24 h, basal condition, primary screen (AID 1173); conditions: S. cerevisiae BY4716 growth, OD600, 24 h; higher = more signal, called active from +8 up or from −8 down
[3] = viability profiling in MM1S myeloma cells – cell-based, resazurin fluorescence, basal, 24 h, PK04 Diversity Set, profiling panel (AID 1174); conditions: higher = more signal, called active from +8 up or from −8 down;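 note: MM1S multiple myeloma cell line; test concentration not given here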
[4] = molecular target: Dihydroorotate dehydrogenase (quinone), mitochondrial (Plasmodium falciparum (isolate 3D7)) (UniProt Q08210); assay: inhibition of P. falciparum DHODH – biochemical, C-terminal His tag, absorbance 600 nm, primary screen (AID 1175); conditions: PfDHODH enzyme, DCIP absorbance 600 nm; higher = more signal, called active from +8 up or from −8 down;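 note: recombinant parasite enzyme with a five histidine tag at its C terminus; test concentration not given here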
[5] = inhibition of PAO1 biofilm formation – strain PAO1, LB-PBS medium, absorbance 600 nm, primary screen (AID 1176); note: test concentration not given here; conditions: P. aeruginosa PAO1 growth/biofilm, A600, 12 h; higher = more signal
[6] = growth modulation of vineyard yeast isolate – strain RM11-1a, OD600, basal, 24 h, primary screen (AID 1177);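 note: cultures grown under basal conditions with no added stressor; test concentration not given here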; conditions: S. cerevisiae RM11-1a growth, OD600, 24 h; higher = more signal, called active from +8 up or from −8 down
[7] = growth of efflux-deficient E. coli DRC39 – strain DRC39, OD650, 24 h, E. coli filamentation inducers, primary screen (AID 1178);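 note: growth measured as culture turbidity by optical density at 650 nm; test concentration not given here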; conditions: E. coli DRC39 acrAB, higher = more signal, called active from +8 up or from −8 down
[8] = growth of efflux-deficient E. coli DRC39 – strain DRC39, OD650, 48 h, E. coli filamentation inducers, primary screen (AID 1179);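 note: screen aims at cell division blockers that make cells filament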; conditions: E. coli DRC39 delta-acrAB growth, higher = more signal, called active from +8 up or from −8 down
[9] = viability profiling in RPMI8226 myeloma cells – cell-based, resazurin fluorescence, basal, 24 h, PK04 Diversity Set, profiling panel (AID 1180); conditions: higher = more signal;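 note: RPMI8826 multiple myeloma cell line at 5000 cells per well; test concentration not given here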
[10] = molecular target: E3 ubiquitin-protein ligase XIAP (Homo sapiens) (UniProt P98170); assay: small molecules binding XIAP protein – biophysical, small-molecule microarray, fluorescence 635 nm, primary screen (AID 1181); conditions: higher = more signal;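 note: score merges 667 nm emission and signal to noise over triplicate slides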
Sequence of E3 ubiquitin-protein ligase XIAP (Homo sapiens) (P98170 whole entry, looked up): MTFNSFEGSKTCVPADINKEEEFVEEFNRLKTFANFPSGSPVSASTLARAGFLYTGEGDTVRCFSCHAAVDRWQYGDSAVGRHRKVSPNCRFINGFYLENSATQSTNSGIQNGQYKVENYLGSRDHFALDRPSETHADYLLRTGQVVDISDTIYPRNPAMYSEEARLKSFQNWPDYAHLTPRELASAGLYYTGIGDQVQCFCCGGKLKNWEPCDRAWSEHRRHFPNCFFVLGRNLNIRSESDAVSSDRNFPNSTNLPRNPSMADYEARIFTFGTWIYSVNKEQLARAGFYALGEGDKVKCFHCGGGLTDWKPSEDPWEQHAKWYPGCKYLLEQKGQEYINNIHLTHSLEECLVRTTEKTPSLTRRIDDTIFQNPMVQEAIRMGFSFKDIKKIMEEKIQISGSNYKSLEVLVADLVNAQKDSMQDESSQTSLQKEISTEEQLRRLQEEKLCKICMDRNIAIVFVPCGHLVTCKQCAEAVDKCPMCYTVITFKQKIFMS

Sequence of Dihydroorotate dehydrogenase (quinone), mitochondrial (Plasmodium falciparum (isolate 3D7)) (Q08210 whole entry, looked up): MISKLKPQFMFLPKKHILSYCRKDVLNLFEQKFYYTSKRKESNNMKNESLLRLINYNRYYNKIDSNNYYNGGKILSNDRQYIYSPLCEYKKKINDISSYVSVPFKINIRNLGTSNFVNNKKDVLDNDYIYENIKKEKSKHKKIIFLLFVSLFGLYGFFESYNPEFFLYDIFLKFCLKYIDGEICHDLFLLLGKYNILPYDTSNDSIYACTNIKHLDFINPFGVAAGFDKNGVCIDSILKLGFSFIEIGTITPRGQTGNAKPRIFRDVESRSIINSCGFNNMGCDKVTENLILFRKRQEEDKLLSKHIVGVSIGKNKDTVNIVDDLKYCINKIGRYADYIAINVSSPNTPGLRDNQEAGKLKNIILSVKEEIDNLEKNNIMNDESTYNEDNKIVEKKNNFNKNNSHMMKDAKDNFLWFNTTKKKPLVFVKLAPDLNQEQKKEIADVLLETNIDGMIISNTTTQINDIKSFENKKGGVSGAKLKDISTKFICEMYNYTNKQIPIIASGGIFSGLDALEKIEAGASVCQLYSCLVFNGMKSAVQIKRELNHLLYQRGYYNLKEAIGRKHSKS

| Compound | z-score [1] | z-score [2] | z-score [3] | composite z-score [4] | z-score [5] | z-score [6] | z-score [7] | z-score [8] | z-score [9] | composite z-score [10] |
| --- | --- | --- | --- | --- | --- | --- | --- | --- | --- | --- |
| Cc1ccc([C@H]2C(C(=O)O)=C[C@@H](C)N2S(=O)(=O)c2ccc(C)cc2)cc1 | -0.534 | -0.704 (inactive) | -0.612 (inactive) | -0.377 (inactive) | -0.0322 (inactive) | -0.211 (inactive) | -0.654 (inactive) | -0.444 (inactive) | -1.52 | 0.254 |
| O=C1C2C=CC(C(O)c3ccc(B(O)O)cc3)N(Nc3ccccc3)C2C(=O)N1c1ccccc1 (stereo not given) | -1.28 | -0.841 (inactive) | -1.35 (inactive) | -0.395 (inactive) | 0.546 (inactive) | 0.0003 (inactive) | 0.17 (inactive) | -0.346 (inactive) | -1.59 | 0.0623 |
| COC(=O)[C@@]1(Cc2ccc(OC)cc2)[C@H]2c3cc(C(=O)N4CCCC4)n(Cc4cc(F)cc5c4OCOC5)c3C[C@H]2CN1C(=O)c1ccccc1 | -1.47 | 0.433 (inactive) | -5.86 (inactive) | -0.607 (inactive) | 0.687 (inactive) | -0.334 (inactive) | -1.32 (inactive) | -1.24 (inactive) | -3.53 | 0.389 |
| CCCCCN1CC=CC23O[C@@H]4C=CCOC(=O)[C@@H]4[C@H]2C(=O)N(CCCO)[C@@H]3C1=O (stereo not given in full) | 0.22 | -0.988 (inactive) | 0.806 (inactive) | -1.67 (inactive) | 0.0837 (inactive) | -0.0379 (inactive) | -0.625 (inactive) | 0.244 (inactive) | 0.217 | -0.0988 |
| C=CCOC(=O)[C@@H]1[C@H]2C(=O)O[C@H](c3ccccc3)[C@H](c3ccccc3)N2[C@H](c2ccc(OCCOC(=O)[C@@H]3C[C@@H]4C(=O)NCC(=O)N4[C@@H]3c3cccc(OCCO)c3)cc2)[C@@]12C(=O)Nc1ccc(I)cc12 | 0.0068 | 1.24 (inactive) | 0.132 (inactive) | -0.173 (inactive) | 2.17 (inactive) | 1.65 (inactive) | 0.451 (inactive) | 0.17 (inactive) | 0.487 | 0.0586 |
| CCOC(=O)C1=CCC(c2ccc([N+](=O)[O-])cc2)N(S(=O)(=O)c2ccc(C)cc2)C1 (stereo not given) | 0.291 | 2.15 (inactive) | -1.1 (inactive) | 0.774 (inactive) | -0.116 (inactive) | 2.42 (inactive) | -0.627 (inactive) | -0.418 (inactive) | -1.5 | -0.0513 |
| COc1cc(C(O)C2C=CC3C(=O)N(c4ccccc4)C(=O)C3N2Nc2ccc(C#N)cc2)cc(OC)c1OC (stereo not given) | -1.28 | -2.44 (inactive) | -1.62 (inactive) | 0.198 (inactive) | 1.36 (inactive) | -0.343 (inactive) | -0.914 (inactive) | -0.386 (inactive) | -0.919 | 0.0819 |
| O=C(CCN1CCOCC1)c1cccc(O)c1 | 1.19 | -0.804 (inactive) | -1.43 (inactive) | -1.44 (inactive) | -0.407 (inactive) | -1.07 (inactive) | 0.251 (inactive) | 0.737 (inactive) | -1.6 | 0.226 |
| COC(=O)[C@@]1(Cc2ccc(OC)cc2)[C@H]2c3cc(C(=O)N(C)C)n(Cc4c(OC)[nH]cc(C)c4=O)c3C[C@H]2CN1C(=O)c1ccccc1 | -0.672 | 0.87 (inactive) | -2.62 (inactive) | -0.967 (inactive) | 0.7 (inactive) | -0.838 (inactive) | 0.0795 (inactive) | 0.574 (inactive) | -1.93 | 0.295 |
| [N-]=[N+]=Nc1ccccc1[C@H]1OC(c2ccc(OCCCO)cc2)=N[C@@]1(CCS(=O)(=O)c1ccccc1)C(=O)O | 0.181 | -1.65 (inactive) | 0.169 (inactive) | 0.737 (inactive) | -0.319 (inactive) | -0.0777 (inactive) | 2.08 (inactive) | 0.499 (inactive) | 0.438 | 0.143 |
| COC(=O)[C@@]1(Cc2ccc(F)cc2)[C@H]2c3cc(C(=O)N(C)C)n(CCc4ccccn4)c3C[C@H]2CN1C(=O)c1ccccc1 | 0.244 | 0.676 (inactive) | -0.309 (inactive) | -0.804 (inactive) | 0.0944 (inactive) | -0.182 (inactive) | 0.2 (inactive) | -1.02 (inactive) | 0.357 | 0.254 |
| COc1ccc([Si](C)(C)[C@@H]2[C@@H](CCn3cc([C@H](O)c4ccccc4)nn3)O[C@]3(C(=O)N(Cc4cccc(N5CCOC5=O)c4)c4ccccc43)[C@H]2C)cc1 | 0.194 | -0.611 (inactive) | -2.91 (inactive) | 0.539 (inactive) | 1.35 (inactive) | 1.98 (inactive) | 1.44 (inactive) | 1.45 (inactive) | -0.424 | -0.102 |
| COC(=O)[C@@]1(Cc2ccccc2)[C@H]2c3cc(C(=O)N(C)C)n(Cc4c(-c5ccccc5)noc4C)c3C[C@H]2CN1C(=O)c1ccccc1 | -1.19 | 1.56 (inactive) | -2.41 (inactive) | -0.403 (inactive) | 1.98 (inactive) | 0.337 (inactive) | -0.539 (inactive) | -0.971 (inactive) | -2.93 | 0.424 |
| COCCOC(=O)N1C(=O)[C@@]2(c3cc(C#CC4=CCCCC4)ccc31)[C@H](C(=O)N1CCc3cc(OC)c(OC)cc3C1)[C@H]1C(=O)O[C@H](c3ccccc3)[C@H](c3ccccc3)N1[C@@H]2c1ccccc1OCCO | -0.437 | 1.11 (inactive) | 0.224 (inactive) | -0.0424 (inactive) | 2.41 (inactive) | 1.78 (inactive) | -0.649 (inactive) | 0.418 (inactive) | -0.135 | 0.0039 |
| O=C1N(CCS(=O)(=O)c2ccccc2)c2ccccc2C[C@@]12COC(c1ccc(OCCCO)cc1)=N2 | -0.73 | 1.3 (inactive) | -0.756 (inactive) | 0.558 (inactive) | 0.603 (inactive) | 1.31 (inactive) | -0.0526 (inactive) | -0.726 (inactive) | -0.816 | 0.262 |
| COc1ccc([Si](C)(C)[C@@H]2[C@@H](CCn3cc([C@H](O)c4ccccc4)nn3)O[C@]3(C(=O)N(Cc4ccc(N5C(=O)c6cccc7cccc5c67)cc4)c4ccccc43)[C@H]2C)cc1 | -0.651 | -0.349 (inactive) | -1.66 (inactive) | -0.609 (inactive) | 0.65 (inactive) | -0.0915 (inactive) | 0.954 (inactive) | 0.453 (inactive) | -1.01 | -0.157 |
| CCCC[C@H]1OB(O)C[C@H]2C1=C(C)C[C@H]1C(=O)N(Cc3ccccc3)C(=O)[C@H]12 | 0.589 | -5.14 (inactive) | 0.355 (inactive) | -0.231 (inactive) | 0.0481 (inactive) | -0.621 (inactive) | 1.68 (inactive) | 0.452 (inactive) | 0.156 | -0.0627 |
| C=CCC(OC(C)=O)[C@@H]1[C@@H](N(Cc2ccc(-c3cccc(C(F)(F)F)c3)o2)C(=O)c2ccc(C)cc2)c2cc(OCCCO)ccc2N1C(=O)c1ccc(-c2ccccc2)cc1 (stereo not given in full) | 0.0024 | -0.15 (inactive) | -0.936 (inactive) | -0.23 (inactive) | 0.477 (inactive) | 0.677 (inactive) | -0.456 (inactive) | 0.0289 (inactive) | 0.525 | -0.127 |
| CC1CC/C=C\[C@H]2OC34C=CCN(Cc5ccccc5)C(=O)[C@H]3N(CCCCCO)C(=O)[C@@H]4C2C(=O)O1 (stereo not given in full) | -0.0371 | -0.308 (inactive) | 0.521 (inactive) | -0.419 (inactive) | -0.565 (inactive) | 0.0882 (inactive) | 0.443 (inactive) | 0.667 (inactive) | 0.461 | -0.0062 |
| O=c1cccc(CCc2ccccc2)o1 | -0.523 | -3.45 (inactive) | -0.0074 (inactive) | -1.19 (inactive) | -0.156 (inactive) | -0.259 (inactive) | -0.74 (inactive) | -0.608 (inactive) | -0.753 | 0.273 |
| O=C1C[C@]2(c3ccc([N+](=O)[O-])cc3)C(=O)N(CC(F)(F)F)c3cc(CO)ccc3[C@H]2N1CC12CC3CC(CC(C3)C1)C2 | 0.961 | 0.695 (inactive) | -1.2 (inactive) | -3.73 (inactive) | 0.503 (inactive) | -0.319 (inactive) | 0.973 (inactive) | 0.672 (inactive) | -0.157 | -0.222 |
| COC(=O)C1=CC(CCCO)=CC(C2CC2)N(Cc2sc3ccccc3c2Cl)C=C1C(=O)OC (stereo not given) | -0.908 | -1.32 (inactive) | -0.944 (inactive) | -4.56 (inactive) | -0.0065 (inactive) | 1.61 (inactive) | 0.386 (inactive) | -0.444 (inactive) | -0.691 | -0.0172 |
| CCOC(=O)C[C@H]1[C@H](OC(=O)c2ccccc2-c2ccccc2)[C@@H](NC(=O)c2ccc3ccccc3c2)c2cc(OCCCO)ccc2N1C(=O)c1ccc2ccccc2n1 | 1.33 | 0.682 (inactive) | 0.288 (inactive) | 0.428 (inactive) | -0.271 (inactive) | 0.876 (inactive) | 0.672 (inactive) | 0.641 (inactive) | 0.726 | -0.144 |
